From PubChem BioAssay
An excerpt weighted towards active compounds, which were near 2.4% of everything screened.
D2 PAM-1: D2 dopamine receptor (human) potentiation | AID 485347 | P14416 | HEK293 T-REx D2, calcium flux, EC20 dopamine potentiation | potentiation, % at 10 µM | 340,000 compounds, 0.34% hits;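 active means potentiation over 3 SD above the plate norm, cut at about 30% in these data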
Target sequence (P14416 whole entry, looked up): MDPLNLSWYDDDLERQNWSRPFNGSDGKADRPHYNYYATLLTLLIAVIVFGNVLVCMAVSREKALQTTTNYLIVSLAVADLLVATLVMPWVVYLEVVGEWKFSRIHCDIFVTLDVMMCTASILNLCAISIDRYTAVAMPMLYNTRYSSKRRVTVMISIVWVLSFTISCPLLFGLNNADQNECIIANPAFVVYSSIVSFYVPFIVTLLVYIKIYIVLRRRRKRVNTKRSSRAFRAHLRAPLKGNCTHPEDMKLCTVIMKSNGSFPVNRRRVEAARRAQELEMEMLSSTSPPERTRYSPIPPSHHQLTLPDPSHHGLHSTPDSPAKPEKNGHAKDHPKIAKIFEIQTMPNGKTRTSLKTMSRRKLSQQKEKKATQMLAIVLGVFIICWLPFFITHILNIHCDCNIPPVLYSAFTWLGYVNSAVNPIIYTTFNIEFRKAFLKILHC
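Potentiation of an EC20 dopamine calcium response measured kinetically over 180 s, after a preceding 180 s compound-only read flagging agonists. Cells: inducible Hek293 Trex D2 line, 4000/well, cultured overnight at 30 C before dye loading.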
D2 ag-1: activates the human D2 dopamine receptor. P14416. DiscoveRx PathHunter D2 beta-arrestin, luminescence, 90 min; 100% = 57 uM dopamine signal. activation, % (test concentration not listed). 360,000 compounds, 0.084% hits; in the data active means activation above about 40%
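Agonist mode: compounds alone added to overnight-plated D2 PathHunter cells for 90 min at 37 C, with 57 uM final dopamine (EC100) defining full response. Beta-arrestin recruitment detected by chemiluminescent reagent, read after 1 h at ambient temperature.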
D2 PAM-2: potentiates the human D2 dopamine receptor allosterically | P14416 | DiscoveRx D2 beta-arrestin cells, luminescence, 90 min; 100% = 57 uM dopamine signal | potentiation, % (test concentration not listed) | 360,000 compounds, 0.23% hits | AID 624464; in the data active means potentiation above about 50%
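PathHunter beta-arrestin assay in DiscoveRx D2 cells. Compounds were added with an EC20 of dopamine (50 nM final) for 90 min at 37 deg C. Luminescence was read 1 h after detection reagent, with 57 uM dopamine as the EC100 control.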
D2 antag: antagonists of human D2 dopamine receptor; 340,000 compounds, 2% hits; AID 485344; HEK293 TREx D2 cells, calcium flux, dopamine EC80; inhibition, % at 10 µM; in the data active means inhibition above about 30%; inactive means below that, where a call was filed
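Tetracycline-induced HEK293 T-REx cells expressing D2 force-coupled to calcium signalling were dye-loaded, exposed to compound for 180 s, then challenged with an EC80 of dopamine; calcium flux was followed kinetically for a further 180 s.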
D2 ag-2: agonists of human D2 dopamine receptor. P14416. HEK293 T-REx D2 cells, calcium flux agonist mode. activation, % at 2 µM. 340,000 compounds, 0.53% hits. AID 485358;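 active means activation over 3 SD above normal in the single-dose calcium agonist read, cut at about 30% in these data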
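Agonism is scored from calcium flux in a force-coupled, inducible HEK293 cell line expressing D2, read kinetically for 180 s after compound addition against dopamine controls.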
Numbers stand for hits; ! = a repeat was not active.

CN(CC(=O)Nc1cccc(S(=O)(=O)N(C)C)c1)Cc1ccccc1 was read as D2 PAM-1 inactive, D2 ag-1 inactive, D2 PAM-2 inactive, D2 antag 32.9 and D2 ag-2 inactive.
Screening Oc1ccc(C2CNCCc3c2cc(O)c(O)c3Cl)cc1 (stereo not given) returned D2 PAM-1 inactive, D2 ag-1 inconclusive, D2 PAM-2 58.3!, D2 antag inactive and D2 ag-2 inactive.
`CCOC(=O)c1ccc(NC2=CC(=O)C(=O)c3ccccc32)cc1` gave D2 PAM-1 inactive, D2 ag-1 inactive, D2 PAM-2 111.8, D2 antag inactive and D2 ag-2 inactive.
O=C(CCc1ccc(Oc2cc([N+](=O)[O-])cc([N+](=O)[O-])c2)cc1)N1CCCCCC1 was read as D2 PAM-1 inactive, D2 ag-1 inconclusive, D2 PAM-2 75, D2 antag 37 and D2 ag-2 inactive.
O=C1C(=NO)CCc2ccccc21 was read as D2 ag-1 inconclusive and D2 PAM-2 80.
For CCOc1ccc(CN2CCC(n3nccc3NC(=O)c3ccccc3OC)CC2)cc1 the results were D2 PAM-1 inactive, D2 ag-1 inactive, D2 PAM-2 inactive, D2 antag 38 and D2 ag-2 inactive.
O=C(OCC(=O)N1CCCc2ccccc21)c1ccc(C(F)(F)F)cc1 was read as D2 PAM-1 inactive, D2 ag-1 inactive, D2 PAM-2 inactive, D2 antag inactive and D2 ag-2 inactive.
Screening COc1ccc(NC(=O)NC(C)c2c(-n3cccc3)sc3c2CCN(C)C3)c(OC)c1 (stereo not given) returned D2 PAM-1 inactive and D2 ag-2 inactive.
Screening Cc1ccc(C)c(NC(=O)CCc2nc3cccnc3n2Cc2cccs2)c1 returned D2 PAM-1 inactive and D2 ag-2 inactive.
`COc1cc(/C=C2/SC(=S)N(Cc3ccccc3)C2=O)cc(Cl)c1O` gave D2 PAM-1 inactive, D2 ag-1 inactive, D2 PAM-2 inactive, D2 antag inactive and D2 ag-2 72.
For Cc1ccc(C2C(=O)N(C3CCCCCC3)CC(=O)N2CCC2=CCCCC2)cc1 (stereo not given) the results were D2 PAM-1 inactive and D2 ag-2 inactive.
`Cc1cccc(CSc2cn(CC(=O)N3CCCCC3)c3ccccc23)c1` gave D2 PAM-1 inactive and D2 ag-2 inactive.
Clc1ccc(OCCN2CCCCC2)c(Cl)c1 was read as D2 PAM-1 inactive, D2 ag-1 inactive, D2 PAM-2 inactive, D2 antag 72.2 and D2 ag-2 inactive.
For C=Cc1ccc(Cn2c(C(=O)O)c(CNC3CCCCC3)c3ccc(OC)cc32)cc1 the results were D2 PAM-1 inactive and D2 ag-2 inactive.
COc1cc(OC)cc(-c2nnc(SCC(=O)c3ccc([N+](=O)[O-])cc3)o2)c1 was read as D2 PAM-1 inactive and D2 ag-2 inactive.
For CN(C)c1ccc2c3c(cccc13)C(=O)N(c1ccccc1)C2=O the results were D2 PAM-1 inactive, D2 antag inactive and D2 ag-2 inactive.
For Cc1cc(C)cc(OCc2nnc(SCC(=O)N3CCCCC3)o2)c1 the results were D2 PAM-1 44, D2 ag-1 inactive, D2 PAM-2 inactive, D2 antag inactive and D2 ag-2 inactive.
Screening COc1cccc(-n2ccnc2SCC(=O)Nc2ccc(Cl)c(Cl)c2)c1 returned D2 PAM-1 inactive.
Screening OC(C#CCCN1CCCCC1)(c1ccccc1)c1ccccc1 returned D2 PAM-1 inactive, D2 ag-1 inactive, D2 PAM-2 inactive, D2 antag 33 and D2 ag-2 inactive.
For Clc1ccccc1OCCN1CCCCC1 the results were D2 PAM-1 inactive, D2 ag-1 inactive, D2 PAM-2 inactive, D2 antag 44.3 and D2 ag-2 inactive.
For COc1cc(C2N(c3ccccc3)CCN2c2ccccc2)ccc1OC(C)=O the results were D2 PAM-1 inactive, D2 ag-1 inactive, D2 PAM-2 inactive, D2 antag inactive and D2 ag-2 inactive.
`COc1ccc2oc(C)c(C(=O)NN)c2c1` gave D2 PAM-1 inactive, D2 ag-1 inactive, D2 PAM-2 inactive, D2 antag inactive and D2 ag-2 inactive.
`Cc1ccc(C(=O)N/N=C\c2cc3c(cc2Br)OCO3)s1` gave D2 PAM-1 inactive, D2 ag-1 inactive, D2 PAM-2 inactive, D2 antag 66 and D2 ag-2 inactive.
Screening C/C(=N\Nc1ccc(Cl)c(C(=O)O)c1)c1ccc(N2CCOCC2)cc1 returned D2 PAM-1 inactive, D2 ag-1 inactive, D2 PAM-2 inactive, D2 antag 33.1 and D2 ag-2 inactive.
Screening Cc1ccc(NC(=O)Nc2cn(CC(C)C)c(=O)c3ccccc23)cc1N(C)C returned D2 PAM-1 inactive and D2 ag-2 inactive.
`CC(C)N(C(=O)CSc1nnc(CNc2ccc(F)cc2)o1)C(C)C` gave D2 PAM-1 77, D2 ag-1 inactive, D2 PAM-2 inactive, D2 antag inactive and D2 ag-2 inactive.
COc1ccccc1N1CCN(CCCCN2C(=O)c3ccccc3C2=O)CC1 was read as D2 ag-1 inactive and D2 PAM-2 inactive.
`COc1ccc(C(=O)NNC(=S)NC(=O)C(C)(C)C)cc1` gave D2 PAM-1 inactive, D2 ag-1 inactive, D2 PAM-2 inactive, D2 antag 62 and D2 ag-2 92.
For CC(C)Oc1ccc(S(=O)(=O)N2CCCCC2)cc1NC(=O)CN1CCCC1c1cccs1 (stereo not given) the results were D2 PAM-1 inactive, D2 ag-1 inactive, D2 PAM-2 inactive, D2 antag 33 and D2 ag-2 inactive.
Screening COc1ccc(-c2noc(CCC(=O)NCCCN3CCN(c4ccc(F)cc4)CC3)n2)cc1 returned D2 PAM-1 inactive, D2 ag-1 inactive, D2 PAM-2 inactive, D2 antag 95.3 and D2 ag-2 inactive.
For Cc1ccc(CNS(=O)(=O)c2cc3c(cc2C)NC(=O)CO3)cc1 the results were D2 PAM-1 inactive, D2 ag-1 inactive, D2 PAM-2 inactive, D2 antag 48 and D2 ag-2 inactive.
For CC1CCCN(CCOCCSc2ccccc2)C1 (stereo not given) the results were D2 PAM-1 inactive, D2 ag-1 inactive, D2 PAM-2 inactive, D2 antag inactive and D2 ag-2 inactive.
For O=C(Nc1cccc(C(=O)N2CCN(c3ccc(Cl)cc3)CC2)c1)c1nsc2ccccc12 the results were D2 PAM-1 inactive and D2 ag-2 inactive.
Screening C=CCc1ccccc1OCC(O)CN1CCN(c2ccccc2F)CC1 (stereo not given) returned D2 PAM-1 inactive, D2 ag-1 inactive, D2 PAM-2 inactive, D2 antag 66 and D2 ag-2 inactive.
For COc1ccc(N2CCN(Cc3cc(=O)c(OCC(=O)Nc4ccccc4)co3)CC2)cc1 the results were D2 PAM-1 inactive, D2 ag-1 inactive, D2 PAM-2 inactive, D2 antag inactive and D2 ag-2 inactive.
Screening CN1CCN(C(=O)c2ccccc2NC(=O)c2cccs2)CC1 returned D2 PAM-1 inactive, D2 ag-1 inactive, D2 PAM-2 inactive, D2 antag 37 and D2 ag-2 inactive.
